Values joined by “and” are separate entries in the source; they are usually repeats but may differ in a detail not shown here. Equal entries are not always repeated. Among all 6,200 compounds or so, about 2,900 (47%) were called active. Cut-off read from the data, not from the text of the source: active = inhibition above about 50%; inactive = the rest. So high a share suggests a set chosen from earlier hits. The list shows a part of the results. The source holds several records for some structures; these can differ, active in one and inactive in another.

The nature of the assay: Mycobacterium tuberculosis growth inhibition, primary screen (AID 1259343). The settings on record: inhibition: at 10 µM, stronger effect = higher value; outcome: 10 uM.
As a reminder, the inhibition is the change of the read-out against control, counted positive when it falls. For the compound `N#CC(=C(O)CC12CC3CC(CC(C3)C1)C2)c1nc2ccccc2s1`, the inhibition is 21.6% (inactive).

For the compound `O=C(Nc1ccc2scnc2c1)C1CC(=O)N(CC2CC2)C1` (stereo not given), the inhibition was 34.9% (inactive).

For the compound `O=S(=O)(Nc1ccc(Br)cc1Br)c1ccc(Cl)s1`, the inhibition was 86.1% (active).

On to `CC1Oc2ccccc2C=C1/C=N\Nc1nc2ccccc2[nH]1` (stereo not given), for which the inhibition is 94.2% (active).

Consider `Oc1ccc(N=Nc2ccc3c(c2)OCO3)c2ccccc12`, for which the inhibition is -28.6% (inactive).

For the compound `Fc1cccc(Oc2ccc3c(C4CC4)noc3n2)c1`, the inhibition is 69.2% (active).

With `Cc1c(/C=C/c2ccc(Br)cc2F)n[nH]c(=O)c1C#N`, the inhibition is 67% (active).

For `CC(=O)c1cccc(CN2CCC(C(=O)Nc3ccc(Oc4ccccc4F)cc3)CC2)c1`, the inhibition result is “inactive”.

Consider `CC(=NNC(N)=S)C(C)=NNC(N)=S`, for which the inhibition is 54.6% (active).

`O=C(CCc1nnc(Cc2ccc(-c3ccccc3)cc2)o1)NCCc1ccccn1`: the inhibition was 50.7% (active).

Consider `C(=Cc1ccccc1)C=NNc1ncnc2ccccc12`, for which the inhibition was 99.2% (active).

As for `CSCCCNC(=S)Nc1ccc(N2CCOCC2)cc1`, the inhibition was 20.7% (inactive).

In the case of `O=C(C=Cc1cccs1)NC1CCCCC1`, the inhibition was 37% (inactive).

As for `O=C(Nc1ccc2c(c1)CN(C(=O)CCCc1cccs1)CC2)c1ccccn1`, the inhibition was 54.1% (active).

Turning to `CCOc1ccc(Cn2c(=O)oc3ccccc32)cc1`, the inhibition is 68.1% (active).

With `CN(CCC1CCCCO1)c1nncc(-c2ccccc2)n1` (stereo not given), the inhibition was 52.4% (active).

As for `Cc1cccc(C)c1OCc1cc(C(=O)N2CCCC(c3ccccc3)C2)no1` (stereo not given), the inhibition was 47.2% (inactive).

Regarding `Brc1cnn(Cc2nnc(-c3ccco3)o2)c1`, the inhibition was -27.3% (inactive).

Regarding `CCc1ccc(CNC(=O)c2cc(F)ccc2Br)s1`, the inhibition was 59.5% (active).

As to `O=C1CCCC2=C1C(c1ccncc1)NC(=O)N2Cc1ccccc1` (stereo not given), the inhibition was 85.2% (active).

Consider `Cc1nn(-c2ccccc2)c(Cl)c1C(=O)Nc1ccccc1I`, for which the inhibition was 28.9% (inactive).

With `CCOc1ccc(OCCOc2ccc([N+](=O)[O-])cc2)cc1`, the inhibition was 26.5% (inactive).

As for `CCCOc1ccc2c(c1)OCC(C(=O)Nc1cnn(C)c1)=C2`, the inhibition was -4.68% (inactive).

Consider `O=C(O)c1ccc(COc2cccc(Cl)c2)s1`, for which the inhibition is 81.8% (active).

Regarding `COc1ccc(NC(=O)c2ccsc2)cc1OC(F)F`, the inhibition is 54.8% (active).

Regarding `CCN(CC)S(=O)(=O)c1ccc(N=Nc2c(C)nn(-c3ccccc3)c2N)cc1`, the inhibition was 25.3% (inactive).

Regarding `Cn1c2c(c3cc(-c4cccc5c4CCNC5)ccc31)CCCC2=O`, the inhibition is 10.9% (inactive).

Turning to `Oc1cccc2c(NC(=S)NC3CC4CCC3C4)cccc12` (stereo not given), the inhibition was 23.4% (inactive).

As for `O=c1ccc([N+](=O)[O-])ccc1Nc1ccccn1`, the inhibition was 82.3% (active).

Take `Cc1cnn(CCc2nc(-c3cc(Br)cs3)no2)c1`: the inhibition is 36.5% (inactive).

For the compound `CC(C)Oc1ccc(CCNC(=O)c2cc(COc3ccc(F)c(F)c3)on2)cc1`, the inhibition entry is “inactive”.

With `Nc1c(C(=O)CCC(=O)O)oc2ccc(Cl)cc12`, the inhibition is 20.1% (inactive).

Regarding `CN(C)c1ccccc1NC(=O)c1ccccc1OC(F)F`, the inhibition is 23.1% (inactive).

For the compound `Cc1ccc(-n2ncc3c(C4CC4)nn(C)c(=O)c32)cc1C`, the inhibition was 47.4% (inactive).

`O=C(c1ccc2c(c1)OCO2)C1CCCN(Cc2nc3ccccc3s2)C1` (stereo not given): the inhibition entry was “inactive”.

Consider `Nc1nc(-c2cc(F)ccc2F)cs1`, for which the inhibition was 77.2% (active).

Regarding `COc1ccc(C(C)NC(=O)c2ccco2)cc1F` (stereo not given), the inhibition is 15.9% (inactive).

Regarding `O=C(Cc1cc(-c2cc3ccccc3o2)on1)NCc1cccs1`, the inhibition was 28.1% (inactive).

For `Cc1sc(-c2cccc(O)c2)nc1-c1ccccc1`, the inhibition is 23.1% (inactive).

Regarding `O=C(O)c1c[nH]c2c(Cl)c(Cl)ccc2c1=O`, the inhibition is 81.6% (active).

With `COc1ccc(-c2csc(NCc3ccco3)n2)cc1`, the inhibition was 70.6% (active).

As for `NC(COCc1ccccc1)c1csc(Nc2nncc3ccccc23)n1` (stereo not given), the inhibition is 71% (active).

Take `CC1CCc2c(sc3nc(-c4ccc(N(C)C)cc4)nc(N4CCNCC4)c23)C1` (stereo not given): the inhibition was 94.9% (active).

On to `Cc1cnc(NC(=O)CCc2nc(C(C)(C)C)no2)s1`, for which the inhibition was -2.31% (inactive).

With `Cn1c(Cl)cnc1C1CC(c2cc(Cl)ccc2O)=NN1` (stereo not given), the inhibition was 101% (active).

Regarding `C(=Nn1c(-c2ccco2)csc1=NC1CCCCC1)c1ccccn1`, the inhibition was -7.16% (inactive).

Consider `O=C(NNC(=O)C1COc2ccccc2O1)c1cccc(C(F)(F)F)c1` (stereo not given), for which the inhibition is -52.4% (inactive).

Take `COc1ccc(OCCCOc2cccc(Cl)c2Cl)cc1`: the inhibition is 18.8% (inactive).

Consider `O=C(O)c1sc(Cl)cc1/C=C\c1ccccc1`, for which the inhibition was 4.33% (inactive).

Take `O=C(Nc1ccccc1)C1CSCN1S(=O)(=O)c1ccc(Cl)cc1C(F)(F)F` (stereo not given): the inhibition is -4.72% (inactive).

With `COC(=O)CCc1nnc(NS(=O)(=O)c2ccc(C)c(C)c2)s1`, the inhibition was 48.8% (inactive).

Take `N#CC(=Cc1ccc([N+](=O)[O-])o1)c1nc(C2CC2)cs1`: the inhibition was -16.5% (inactive).

Turning to `Cc1ccc(/C(N)=N\OC(=O)CCc2ccccc2)cc1`, the inhibition was 29.4% (inactive).

On to `FC(F)(F)c1cnc(NCc2ccc3c(c2)OCCO3)c(Cl)c1`, for which the inhibition is 25.7% (inactive).

As to `N#CC(=CC=Cc1ccc([N+](=O)[O-])o1)c1nc2ccccc2[nH]1`, the inhibition is 101% (active).

In the case of `COc1ccc(CC(=O)Nc2cc(-c3cccs3)nn2-c2nc(C)c(C)c(=O)[nH]2)cc1`, the inhibition was 99.9% (active).

For the compound `CC(NC(=O)C1CC(c2cccc(F)c2)=NO1)c1ccc(F)cc1F` (stereo not given), the inhibition was 84.1% (active).

Regarding `CC(CCc1ccccc1)NC(=O)c1cc(Cl)ccn1` (stereo not given), the inhibition is 43.1% (inactive).

Turning to `CCN1CCc2c(sc3nc(C4CCCCC4)nc(N4CCNCC4)c23)C1`, the inhibition is 50.1% (active).

On to `Cc1ccc(-n2cc(CNCCc3ncc(C)[nH]3)c(-c3ccc(F)cc3)n2)cc1`, for which the inhibition is 93% (active).

`Clc1ccc(CSc2ncccn2)cc1`: the inhibition was 55.1% (active).

Regarding `Cc1nn2c(=O)[nH]c(SCc3cccnc3)nc2c1-c1ccccc1`, the inhibition was 33.2% (inactive).

With `N#CCSc1nnc(-c2ccc3c(c2)OCO3)o1`, the inhibition was 97.5% (active).

Take `CCc1c(C)nc(-n2nc(C)cc2NC(=O)c2cc(C(F)(F)F)cc(C(F)(F)F)c2)[nH]c1=O`: the inhibition was -3.31% (inactive).

Turning to `CCOc1ccc(N2C(=O)C3N=NN(Cc4cccc(C)c4)C3C2=O)cc1` (stereo not given), the inhibition is 78.4% (active).

In the case of `O=[N+]([O-])c1cnc(Nc2cccc(Cl)c2)c([N+](=O)[O-])c1`, the inhibition is 97.7% (active).

Turning to `COc1ccc(-c2cc(C(=O)NN=Cc3ccc(Br)cc3)[nH]n2)cc1`, the inhibition is 36.8% (inactive).

Regarding `CN=c1scc(-c2cccc(Br)c2)n1N=Cc1ccncc1`, the inhibition was 13.7% (inactive).

On to `Cc1ccc(-c2nnn(Cc3cc(C)on3)n2)cc1`, for which the inhibition was 57.2% (active).

Take `Cc1nonc1OCCCNc1ccc([N+](=O)[O-])cc1`: the inhibition is 37.2% (inactive).

For `C(=NNc1ccc2ccccc2n1)c1ccc2c(c1)OCCO2`, the inhibition was 27.8% (inactive).

Turning to `Cc1cc(C(=O)NCCc2ccc(Cl)cc2)c(C)o1`, the inhibition is 88.2% (active).

For the compound `CCCc1cc(=O)n2[nH]c(C)c(-c3ccccc3)c2n1`, the inhibition is 78.8% (active) and -6.08% (inactive).

For the compound `O=S(=O)(CCN1CCc2ccccc2C1)Oc1ccc(Br)cc1`, the inhibition is 98.6% (active).

For the compound `O=S(=O)(CCCOc1ccc2c(c1)OCO2)N1CCCCCC1`, the inhibition is 86% (active).

Consider `O=C(Nc1cccc(-c2cccc(Cl)c2)c1)C1CCN(C(=O)c2cccnc2)CC1`, for which the inhibition entry was “inactive”.

Turning to `Cc1ccc(NC(=O)NC2CCC(C)CC2)cc1-n1cnnn1` (stereo not given), the inhibition was -21.7% (inactive).

On to `c1ccc2oc(CN3CCC(c4nc5ccccc5s4)CC3)nc2c1`, for which the inhibition was -16% (inactive).

For the compound `Cc1ccc(CNS(=O)(=O)Cc2ccc(F)cc2)cc1F`, the inhibition is 29.8% (inactive).

On to `O=C(CN1CCc2ccccc2C1)Nc1nc(-c2cc3ccccc3o2)cs1`, for which the inhibition was 5.08% (inactive).

For `CN(Cc1cc(-c2ccncc2)no1)Cc1cc2ccccc2o1`, the inhibition is 23.3% (inactive).

Take `Cc1ccc(Oc2ccc3ncccc3c2N)c(Br)c1`: the inhibition is 14.7% (inactive).

As to `Cc1cc(C(=S)N=P(N(C)C)(N(C)C)N(C)C)c(C)n1-c1ccccc1`, the inhibition is 98.9% (active).

On to `Nc1ccc(Cl)c(Cl)c1`, for which the inhibition is 85.7% (active).

Consider `N#Cc1c(Cl)nsc1NC1CCSc2c(F)cccc21` (stereo not given), for which the inhibition is 11.2% (inactive).

Take `CCN1CCc2c(sc(NC(=O)C(C)(C)C)c2-c2nc3ccccc3s2)C1`: the inhibition is 100% (active).

On to `O=C(OC(C(=O)Nc1cc(Cl)cc(Cl)c1)c1ccccc1)C1=COCCO1` (stereo not given), for which the inhibition was 78.7% (active).

Turning to `CC(NC(=O)NC(=O)N(C1CCCCC1)S(C)(=O)=O)C1CC2CCC1C2` (stereo not given), the inhibition was 79.8% (active).

For the compound `CNC(=S)Nc1ccc(Oc2ccc(NC(=S)NC)cc2)cc1`, the inhibition is 79.6% (active).

With `CCCCc1oc2ccccc2c1C1NC(=O)c2ccccc2N1` (stereo not given), the inhibition is 10.5% (inactive).

Consider `CC(=NNC(=O)c1cc(-c2ccc(Cl)s2)[nH]n1)c1ccccc1O`, for which the inhibition was 40.9% (inactive).

With `O=C(Cc1csc(NC(=O)NC2CCCCC2)n1)Nc1ccccc1Oc1ccccc1`, the inhibition was -3.55% (inactive).

Turning to `CC1(C)CC(=O)C(C(=O)Nc2sc3ccccc3c2Cl)C(=O)C1`, the inhibition is 98.3% (active).

`O=[N+]([O-])c1ccc(Sc2nnc(-c3ccco3)o2)c([N+](=O)[O-])c1`: the inhibition was 57.5% (active).

`Cc1cc(F)ccc1S(=O)(=O)Nc1cc(-c2ccccc2)on1`: the inhibition is 69.6% (active).

With `Cc1[nH]c2ccccc2c1N=Nc1ccc(F)cc1`, the inhibition is 11.2% (inactive).

Regarding `CCOC(=O)c1c(C)nn(-c2ccc(C(=O)NC3CCC(C)CC3)cc2)c1C` (stereo not given), the inhibition is 38.6% (inactive).

As to `Cc1cccc(C2(O)CCN(C(=O)CCc3ccccc3)CC2)c1C`, the inhibition is 75.2% (active).

Turning to `C(=C\c1ccccc1)/CNc1ccc2c(c1)OCCO2`, the inhibition was -42.5% (inactive).

Regarding `CC(CNC(=O)CCc1nnc(CCC2CCCCC2)o1)c1ccccc1` (stereo not given), the inhibition is 57.9% (active).

The values above are taken from PubChem BioAssay AID1259343 (VanderVen Lab, College of Veterinary Medicine, Cornell …, 2017).
